Measurements from PubChem BioAssay AID1851 (National Center for Advancing Translational Sciences (NCATS), 2009).
Among all 16,000 compounds or so, about 2,600 (16%) were called active. Another 20% or so got no clear call; they are omitted. Not all results are given here. A number with no mark means an inactive call. Calls come from the whole dose curve; as a rule, active = well fitted curve in the direction sought with a large enough effect; inconclusive = small, poorly fitted or top-dose-only effect, or effect the other way; inactive = no such curve, though single readings can be large or run the other way.

molecular target: Cytochrome P450 2D6 (Homo sapiens) (UniProt P10635); experiment: Cytochrome panel assay with activity outcomes; details: recombinant CYP, pro-luciferin dealkylation, luminescence, p450-cyp2d6; series mostly up to 57.1 µM; activity, negative = inhibition: at the top concentration
Sequence (P10635 whole entry, looked up): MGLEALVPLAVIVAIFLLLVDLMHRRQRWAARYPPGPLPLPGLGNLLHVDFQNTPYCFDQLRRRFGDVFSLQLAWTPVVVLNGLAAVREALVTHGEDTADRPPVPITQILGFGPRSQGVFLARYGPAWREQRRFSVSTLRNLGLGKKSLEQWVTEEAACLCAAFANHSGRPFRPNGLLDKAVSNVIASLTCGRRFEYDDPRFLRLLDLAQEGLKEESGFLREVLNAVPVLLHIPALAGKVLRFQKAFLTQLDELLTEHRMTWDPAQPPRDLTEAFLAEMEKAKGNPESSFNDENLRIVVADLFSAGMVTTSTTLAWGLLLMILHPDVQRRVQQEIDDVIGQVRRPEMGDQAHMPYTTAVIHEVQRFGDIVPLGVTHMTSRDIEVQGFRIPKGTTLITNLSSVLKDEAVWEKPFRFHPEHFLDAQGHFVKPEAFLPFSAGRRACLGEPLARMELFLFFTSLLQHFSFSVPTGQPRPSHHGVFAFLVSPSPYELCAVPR
% is set by controls: 0 for no effect and ±100 for the full control effect.

| Structure (SMILES) | activity, negative = inhibition | AC50 |
| --- | --- | --- |
| O=C(Nc1c(C(=O)N2CCOCC2)cnn1-c1ccccc1)c1ccco1 | 10.7% | – |
| O=c1cnc2cnc(N3CCOCC3)nc2n1Cc1ccc(F)cc1 | -9.25% | – |
| Cc1c(Nc2cc(N3CCCC(C)C3)c3nonc3c2[N+](=O)[O-])c(=O)n(-c2ccccc2)n1C (stereo unspecified) | 1.82% | – |
| COc1ccccc1CNc1cc(-c2cccc(NS(C)(=O)=O)c2)ncn1 | -17.4% | – |
| Cn1c(=O)c(-c2cccs2)nc2cncnc21 | -5.04% | – |
| O=C(O)CC1(CC(=O)O)Nc2ccccc2SC1=O | 8.66% [at 11.4 µM] | – |
| N#Cc1cccc(-c2nc(NCCN3CCOCC3)c3ccccc3n2)c1 | – | 7.94 µM (active) |
| CN1CCc2cccc3c2[C@H]1Cc1ccc(O)c(O)c1-3 | – | 12.6 µM (active) |
| COC(=O)c1ccccc1OCC(=O)N1CCN(c2ccc(OC)cc2)CC1 | 0.575% | – |
| CC(C)c1ccc(/C(C(=O)O)=C(\O)C(=O)O)cc1 | 0.432% [at 11.4 µM] | – |
| CS[C@]12C(=O)C[C@]3(C)[C@@H](CC[C@@]3(O)C(=O)CO)[C@@H]1CCC1=CC(=O)CC[C@]12C | 0.401% [at 11.4 µM] | – |
| COc1ccc2c(c1)c(=O)oc1c(C)c(OCC(=O)N3CCc4ccccc4C3)ccc12 | -30.9% | – |
| COCCNc1nc(-c2ccccc2C)nc2ccccc12 | -14.1% | – |
| CN(C)C(=O)c1ccc(-c2nc(-n3ccnc3)c3ccccc3n2)cc1 | – | 15.8 µM (active) |
| Cc1cc(N)c2cc(NC(=O)Nc3ccc4nc(C)cc(N)c4c3)ccc2n1 | 7.45% [at 11.4 µM] | – |
| CC(C)C12CC[C@@]3(CC[C@H]4[C@@](C)(CCC[C@]4(C)C(=O)O)[C@@H]3C1)[C@@H](CN)C2 | 6.15% [at 11.4 µM] | – |
| COc1ccc(-c2coc3cc4oc(=O)cc(C)c4cc23)cc1F | -4.68% | – |
| CC(NC(=O)c1ccc(Cl)cc1)c1nnc(SCc2ccc([N+](=O)[O-])cc2)n1C (stereo unspecified) | -14.9% | – |
| c1nc(NCCN2CCOCC2)c2cc(-c3ccc4c(c3)OCO4)ccc2n1 | – | 7.94 µM (active) |
| Oc1cc(O)cc(/C=C\c2ccc(O)c(O)c2)c1 | -5.72% | – |
| COc1cccc(-c2cc(C(F)(F)F)nc(N3CCCCC3)n2)c1 | -11.8% | – |
| COc1ccccc1NC(=O)C(C/C=C(\C)Cl)C(C)=O (stereo unspecified) | -14% | – |
| c1ccc(C2=NN[C@@H]3c4ccccc4-c4ccccc4N3C2)cc1 | -17.6% [at 11.4 µM] | – |

| Structure (SMILES) | activity, negative = inhibition | AC50 |
| --- | --- | --- |
| CCCOc1cccc(-c2cc(-c3n[nH]c(=S)n3CC)c3ccccc3n2)c1 | – | 6.31 µM (active) |
| CCOc1cccc2cc(C(N)=O)c(=NCc3ccccc3)oc12 | – | inactive |
| CCCCCn1c(SCc2ccncc2)nc2cc(C(=O)NCc3ccco3)ccc2c1=O | – | 0.794 µM (active) |
| COc1cc(C=O)ccc1OCCCOc1ccccc1C(=O)O | 14.2% | – |
| Cc1cc(C)c2nc3c(c([C@H](O)[C@@H]4CCCCN4)c2c1)CC/C3=C/c1ccc(Cl)cc1 | 0.19% [at 11.4 µM] | – |
| CN(C)c1cc(-c2cccc(NS(C)(=O)=O)c2)ncn1 | -1.1% | – |
| CN=C1S/C(=C\c2ccc(Sc3ccc(Cl)cc3)o2)C(=O)N1C | -2.93% | – |
| COc1ccc(Oc2ncc3ncc(=O)n(C)c3n2)cc1 | -5.86% | – |
| O=c1cc(CSc2ccccc2)[nH]c(=S)[nH]1 | -1.57% | – |
| CC(=O)Nc1ccc(NC(=O)C/C(C)=N/NC(=O)C(=O)N2CCCC2)cc1 | 7.24% | – |
| O=C(O)C1C2C=CC3(CN(Cc4ccccn4)C(=O)C13)O2 (stereo unspecified) | -2.08% | – |
| S=C(S)NCCN1CCNCC1 | -7.83% [at 11.4 µM] | – |
| COc1cc(CNC2CCCC2)cc(Cl)c1OCc1ccccc1Cl | – | 0.891 µM (active) |
| CN(C)c1ncnc2ccc(-c3ccoc3)cc12 | – | 10 µM (active) |
| COc1ccccc1N1CCN(CCn2c(=O)[nH]c3c([nH]c4ccccc43)c2=O)CC1 | 2.42% | – |
| O=C(Nc1ccc(Cl)cc1)OCc1cc(-c2ccccc2Cl)on1 | -1.65% | – |
| c1ccc(NCCSc2nc3ccccc3s2)cc1 | 1.99% [at 11.4 µM] | – |
| O=C(C1CCN(S(=O)(=O)N2CCOCC2)CC1)N1CCN(c2ccccc2)CC1 | 7.34% | – |
| c1cncc(CNc2ncn[nH]2)c1 | 5.73% [at 11.4 µM] | – |
| CO[C@H]1COC(=O)[C@H](Cc2ccccc2)NC(=O)C/C=C\[C@@H](C)[C@H](OC)COC(=O)C/C=C\[C@@H]1C | 11.3% [at 11.4 µM] | – |
| CCc1nnc(NC(=O)CCC(=O)N2CCN(c3ccccn3)CC2)s1 | 18.4% | – |
| CCn1nc(C(=O)Nc2ccccc2C)c(Cl)c1Cl | 0.463% | – |
| CC(C(=O)NCc1ccc2c(c1)OCO2)N1c2cccc3cccc(c23)S1(=O)=O (stereo unspecified) | – | 10 µM (active) |

| Structure (SMILES) | activity, negative = inhibition | AC50 |
| --- | --- | --- |
| Cc1nn(C)cc1CNC(=O)CCC(=O)O | -3.76% | – |
| Cc1cccc(CNc2nc(-c3ccoc3)nc3ccccc23)c1 | – | 10 µM (active) |
| COc1ccc(-c2nnc(-c3cccnc3)o2)cc1 | -16.3% | – |
| COc1ccc2c3c([nH]c2c1)[C@H]1C[C@@H]2[C@@H](C[C@@H](O)[C@H](OC)[C@H]2C(=O)O)CN1CC3 | 7.15% [at 11.4 µM] | – |
| O=C(Nc1ccccc1[N+](=O)[O-])C1C(c2ccccc2)=C1c1ccccc1 | 15.3% | – |
| Cc1ccc(C(=O)NNC(=O)C2CCCN(c3ncccn3)C2)cc1 (stereo unspecified) | -12.1% | – |
| COc1ccc(CNCCc2ccccc2)cc1OCC(N)=O | – | 0.398 µM (active) |
| O=C(O)[C@@H]1CS[C@@]2(CCCN(Cc3ccccc3)C2)N1 | -2.15% [at 11.4 µM] | – |
| O=C1NC(=O)C(c2ccccc2)(c2ccccc2)N1 | 3.16% | – |
| Cc1cc(C2CCCCC2)n(O)c(=O)c1 | 9.07% [at 25.6 µM] | – |
| Cc1cccc(C(=O)NNC(=O)C2CCCO2)c1 (stereo unspecified) | -1.17% | – |
| Cc1ccc(-n2nc3ccc(NC(=O)c4ccc5c(c4)OCO5)cc3n2)cc1 | -18.2% | – |
| COc1ccc(/C=C(\C#N)C(=O)NCC2CCCO2)cc1OC (stereo unspecified) | -7.32% | – |
| CCN1C(=O)[C@H]2[C@H]3[C@H](O)[C@H](O)C/C(=N/OCC(C)C)[C@@H]3CC[C@@H]2C1=O | 8.5% [at 11.4 µM] | – |
| CN1C(=O)C(CC(N)=O)N(NC(=O)c2ccc(Cl)cc2)C1=S (stereo unspecified) | 6.45% | – |
| CCOC(=O)N1CCC(NC(=O)C2CCN(S(=O)(=O)N3CCCC3)CC2)CC1 | 8.93% | – |
| O=C(Nc1ccc2c(c1)Cc1ccccc1-2)[C@@H]1[C@H](C(=O)O)[C@]2(Cl)C(Cl)=C(Cl)[C@@]1(Cl)C2(Cl)Cl | -10.2% [at 11.4 µM] | – |
| Cc1cc(NCc2ccccn2)ccc1Br | -27.7% | – |
| CCN(CCCNC(=O)CC(C(=O)N1CCc2ccccc21)n1ccnc1)c1ccccc1 (stereo unspecified) | – | 3.98 µM (active) |
| COC(=O)[C@]1(C)CCC(c2ccc(C)cc2)=C(CC(=O)O)C1 | 13.4% [at 11.4 µM] | – |
| CCCC[C@@H]1C[C@H]1C(NC(=O)c1ccccc1)c1ccc(-c2ccccc2)cc1 (stereo partly specified) | 1.14% | – |
| Brc1ccc2cccnc2c1 | 22% | – |
| O=C1C2[C@@H](c3ccccc3)N[C@@H](c3ccccc3)C1[C@H](c1ccccc1)N[C@H]2c1ccccc1 | -8.91% [at 11.4 µM] | – |

| Structure (SMILES) | activity, negative = inhibition | AC50 |
| --- | --- | --- |
| CCn1c(C)nc2cc(C(=O)NNS(=O)(=O)c3ccccc3F)ccc21 | -5.81% | – |
| O[C@@H](COc1cccc2ccccc12)CN1CCOCC1 | -5.64% [at 11.4 µM] | – |
| CN1c2ccccc2C(O)=C(C(=O)Nc2ccccc2)S1(=O)=O | 4.83% | – |
| Cn1c(O)c(C(C#N)=C2N=c3ccccc3=N2)c2ccccc21 | – | 7.08 µM (active) |
| CCN(CC)C(=O)CSc1nc(O)cc(=O)n1CC | -3.51% | – |
| O=[N+]([O-])c1ccc(N2CCN(Cc3ccccc3)CC2)c(S(=O)(=O)N2CCOCC2)c1 | -18.2% | – |
| Cc1ccc(S(=O)(=O)O[C@@H]2[C@H]([C@@H]3COC(C)(C)O3)O[C@H]3OC(C)(C)O[C@@H]32)cc1 | 5.58% [at 11.4 µM] | – |
| Nc1ncnc2c1ncn2C1CCCC1 | 8.79% | – |
| O=C(Nc1ccccc1)N[C@H]1C[C@H](C(=O)O)Nc2cc(Cl)cc(Cl)c21 | – | 12.6 µM (active) |
| O=S(=O)(O)c1nc2ccccc2n1Cc1ccccc1 | -9.7% | – |
| Cc1ccc(/C=N\NC(=O)c2cc(OCC(F)(F)F)ccc2OCC(F)(F)F)cc1 | 21.6% | – |
| CN1c2ccccc2C(C)(C)C12C=Nc1c(cc(N3CCOCC3)c3ccccc13)O2 (stereo unspecified) | -25.9% | – |
| CN1CCCN(C)C1c1cc([N+](=O)[O-])ccc1O | -9.66% [at 11.4 µM] | – |
| CN(C)Cc1ccccc1-c1nccc(N(C)C)n1 | – | 1 µM (active) |
| CN(C)C(=N)N=C(N)N | -6.01% [at 25.6 µM] | – |
| COc1ccc(C(=O)N2CCC3(CCN(C(=O)Nc4cccc(F)c4)CC3)CC2)cc1 | 4.46% | – |
| CC[C@H](NC(=O)c1c(C)c(-c2ccccc2)nc2ccccc12)c1ccccc1 | 2.4% | – |
| O=C(NCCCN1CCC(Cc2ccccc2)CC1)C1CCN(S(=O)(=O)N2CCOCC2)CC1 | – | 12.6 µM (active) |
| Cc1ccc(OCCCC(=O)NCc2ccco2)cc1 | 7.23% | – |
| O=C(N/N=C\c1cn(-c2ccccc2)nc1-c1ccccc1)c1ccc2c(c1)OCO2 | -17.7% | – |
| Cn1cc(C(=O)c2ccc(Cl)cc2Cl)cc1C(=O)O | 11.2% | – |
| CC(=O)NCCNc1cc(-c2ccccc2CN(C)C)ncn1 | 9.47% | – |
